# An excerpt weighted towards active compounds, which were near 9.4% of everything screened.
# ELG1 repair inh = blocks ELG1-dependent DNA repair in HEK293T cells; HEK293T ELG1-luciferase reporter, luminescence, 16 h; DNA damage induced by 5-fluorouridine; Potency, µM (highest dose often 46.1 µM), for inactives: at the top dose activity change, negative = inhibition, hits mostly inhibitors; 2.3% of 330,000 active; AID 504467; note: % is set by controls: 0 for no effect and ±100 for the full control effect; nearly all actives have a fitted effect of over 55% in size
#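 DMSO vehicle served as the neutral condition. Each well held 2,000 cells given 5-fluorouridine plus compound; after 16 hr at 37 °C/5% CO2, ONE-Glo was added and luciferase measured 30 min later.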
# NPC1 promoter act = activates the NPC1 promoter. Potency, µM (highest dose often 9.22 µM), inactives show top-dose activation, hits mostly activators. 2.4% of 320,000 active. Huh7 NPC1 promoter luciferase reporter, 24 h. AID 485313; note: % of control where 0% means no effect; nearly all actives have a fitted effect of over 60% in size
#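 In 1536-well qHTS, Huh7 cells harboring an NPC1 promoter–luciferase construct received compound for 24 h; activation was quantified by luminescence following luciferase reagent addition.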
# FLuc modulator = firefly luciferase modulation, counter-screen for miR-21 project. purified FLuc, Km substrates, luminescence inhibition. Potency, µM (top dose mostly 57.5 µM), for inactives: top-dose activity change, negative = inhibition, usual class: inhibitors. 6.9% of 360,000 active. AID 588342;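 note: plate controls were vehicle for no effect and reference inhibitor for full effect; nearly all actives have a fitted effect of over 55% in size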
# Target sequence (P08659 whole entry, looked up): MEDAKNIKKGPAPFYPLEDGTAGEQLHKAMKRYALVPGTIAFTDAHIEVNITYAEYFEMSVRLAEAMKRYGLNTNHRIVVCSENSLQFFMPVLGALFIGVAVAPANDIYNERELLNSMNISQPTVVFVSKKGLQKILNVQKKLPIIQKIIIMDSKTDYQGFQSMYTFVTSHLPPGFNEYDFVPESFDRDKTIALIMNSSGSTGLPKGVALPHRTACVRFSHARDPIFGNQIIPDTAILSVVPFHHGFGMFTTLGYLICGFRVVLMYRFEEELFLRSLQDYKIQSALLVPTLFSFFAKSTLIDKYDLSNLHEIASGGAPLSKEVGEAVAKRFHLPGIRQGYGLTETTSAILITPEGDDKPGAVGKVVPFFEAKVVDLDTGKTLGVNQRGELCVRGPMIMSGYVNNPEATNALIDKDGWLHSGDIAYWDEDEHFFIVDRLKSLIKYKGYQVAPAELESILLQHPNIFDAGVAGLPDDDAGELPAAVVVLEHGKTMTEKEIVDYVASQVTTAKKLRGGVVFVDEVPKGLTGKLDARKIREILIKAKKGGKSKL
#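 Purified P. pyralis luciferase (10nM final) with 10uM D-luciferin and 10uM ATP (Km levels) in 50mM Tris acetate pH 7.5, 10mM Mg acetate, 0.01% Tween-20, 0.05% BSA; qHTS 6-point titration, ~60 µM downward; luminescence read.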
# ELG1 genotoxic = induces genotoxicity in HEK293T cells with luciferase-tagged ELG1 | HEK293T ELG1-luciferase reporter, luminescence, 16 h | Potency, µM (top dose mostly 46 µM), without a hit: at the top dose activity change, positive = activation, usual class: activators | 1.3% of 330,000 active; note: % of control where 0% means no effect; nearly all actives have a fitted effect of over 60% in size
#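 Genotoxic stress is detected as increased luminescence from luciferase-tagged ELG1 in HEK293T cells, measured with ONE-Glo after a 16 hr treatment at 37 °C.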
# Rab9 prom act = activates the Rab9 promoter | 2.8% of 320,000 active | Potency, µM (series often up to 9.22 µM), for inactives: at the top dose activation, negative = inhibition, hits mostly activators | Huh7 Rab9 promoter-luciferase reporter, luminescence, 24 h; note: % of control where 0% means no effect; nearly all actives have a fitted effect of over 60% in size
#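 Luminescence from Amplite-detected luciferase (10 minutes, ambient) reports Rab9 promoter activation. Before that, stable Rab9-luciferase Huh7 cells (1500/well, reduced-serum OP-MEM I plus 10% FBS) were exposed to compound for 24 hours at 37C.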
# SMN2 splice enh = enhancers of SMN2 splice variant expression. 2.8% of 210,000 active. Potency, µM (doses to about 46.1 µM), for inactives: top-dose activity change, positive = activation, hits mostly activators. HEK293 SMN2-luciferase splicing reporter, luminescence, 30-36 h. AID 1458; note: % of control where 0% means no effect; nearly all actives have a fitted effect of over 55% in size
#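 HEK293 cells carry an SMN2 […]–luciferase reporter in which exon 7 inclusion puts luciferase in frame. Cells were plated 10-12 h before compound addition, then incubated 30-36 h at 37C. ONE-Glo luminescence was read; sodium butyrate at 4.5 mM final served as control.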
# * hit, by the source's call; u = inconclusive; x = no result shown; [ ] = dose if it differs, or a comment. Calls come from the whole dose curve; as a rule, active = well fitted curve in the direction sought with a large enough effect; inconclusive = small, poorly fitted or top-dose-only effect, or another doubt; inactive = no such curve, though single readings can be large; an effect the other way counts as inactive or inconclusive. Potency is the fitted concentration of half-maximal effect.
SMILES,ELG1 repair inh,NPC1 promoter act,FLuc modulator,ELG1 genotoxic,Rab9 prom act,SMN2 splice enh
COc1ccccc1CNC(=O)CCc1c(C)nc2cc(-c3ccc(Cl)cc3)nn2c1C,x,x,6%,x,x,16%
COc1ccc(CC(=O)Nc2cccc(SC)c2)cc1OC,5.2µM*,-13%,3%,16%,-16%,-100%
C/C(=N/NC(=O)c1ccc2c(c1)OCO2)c1ccc(NC(=O)c2ccc(F)cc2)cc1,u,16%,-7%,15µM*,23%,x
Cc1[nH]n(-c2ccccc2)c(=O)c1C=Nc1ccc(S(=O)(=O)Nc2nccs2)cc1,-6%,-2%,2%,-8%,1%,-17%
Cc1ccc(-c2cc(-c3cccs3)[nH]n2)c(O)c1,u,3%,6.7µM*,4.1µM*,3%,47%
CCc1ccc(OCC(=O)Nc2cccc3nsnc23)cc1,9%,-2%,17µM*,3%,-6%,-3%
CCCCc1nc2cc(C(=O)N(C)C3CCOCC3)ccc2o1,u,u,13µM*,9.2µM*,2.5µM*,x
COc1ccc(Cl)cc1NC(=O)CCn1nc(C)cc1C,x,x,-2%,x,x,x
CCOC(=O)COc1ccc(-c2nnc(-c3ccccc3)o2)cc1,u,3%,6µM*,21%,11%,x
CC(C)Oc1cccc(-c2cc(C(=O)NN3CCOCC3)c3ccccc3n2)c1,-12%,-1%,13µM*,-1%,-2%[1.84 µM],x
O=C(CNC(=O)c1ccc(F)cc1)c1ccc(Cl)cc1,u,4µM*,9.5µM*,u,1.6µM*,x
COc1ccc(NC(=O)C(C)n2nc(-c3ccc(C)c(C)c3)ccc2=O)cc1OC (stereo not given),x,x,5%,x,x,x
COc1ccc2oc(=O)cc(-c3cc4cccc(OC)c4o3)c2c1,4%,-5%,-1%,12%,-5%,x
O=C(Nc1ccccc1C(=O)Nc1ccccn1)c1ccc([N+](=O)[O-])cc1,-16%,-1%,-5%,4%,-5%,-2%
COc1cccc(CN=C2Nc3ccccc3CS2)c1,u,2.8µM*,12µM*,u,3.2µM*,14µM*
c1ccc(-c2nnn(C34CC5CC(CC(C5)C3)C4)n2)cc1,u,7%,17µM*,u,18%,u
Cc1cc(-c2n[nH]c(=S)o2)c(C)n1-c1ccccc1,u,u,3µM*,u,2.5µM*,7.1µM*
O=C(CSc1cn(CCNC(=O)c2ccccc2F)c2ccccc12)Nc1ccc(F)cc1,x,x,-18%,x,x,-9%
Cc1ccc(C)c(S(=O)(=O)N2CCN(C(=O)c3ccc(OCc4c(C)noc4C)cc3)CC2)c1,16µM*,-6%,0%,2%,0%,x
O=C(CSc1ccccn1)c1ccc2c(c1)OCO2,u,3.5µM*,11µM*,4.6µM*,2.5µM*,11µM*
COc1cccc(-c2cc(C(=O)N3CCCCCC3)no2)c1,u,0.56µM*,2.1µM*,1.5µM*,0.32µM*,3.2µM*
CCc1cccc(C)c1NC(=O)CN1C(=O)c2c(c3ccccc3n2C)C1c1ccc(OC)cc1 (stereo not given),x,x,-2%,x,x,x
Cn1ccnc1SCC(=O)c1ccc2ccccc2c1,u,2.2µM*,8.5µM*,u,1µM*,u
CC(C)Oc1ccc(Nc2ncnc3ccccc23)cc1,u,3.5µM*,17µM*,u,3.2µM*,13µM*
Cc1nc(SCC(=O)N(C)C2(C#N)CCCCC2)c2ccccc2n1,u,0%,24µM*,-6%,-8%,x
SMILES,ELG1 repair inh,NPC1 promoter act,FLuc modulator,ELG1 genotoxic,Rab9 prom act,SMN2 splice enh
COc1ccc2cc(CCNC(=O)C(C)C)c(=O)[nH]c2c1,u,9%,2%,10%,11%,9%
Cc1cn2c(=O)cc(COC(=O)c3cccc(NC(=O)C(C)Oc4ccccc4)c3)nc2s1 (stereo not given),x,x,-4%,x,x,x
CCOc1cc(-c2nc3c(c(CC)nn3-c3ccccc3)c3cc(OC)c(OC)cc23)ccc1O,x,x,2%,x,x,-2%
c1ccc2cc(-c3cc4ccccn4c3)ccc2c1,u,3.2µM*,0.85µM*,3.7µM*,3.2µM*,11µM*
Cn1ncc(Cl)c1C(=O)NC(=S)Nc1sc2c(c1C#N)CCCCC2,u,19%,12µM*,1%,5%,-17%
Cc1ccc(C)c(CNC(=O)CN2C(=O)CSc3ccc(S(=O)(=O)N(C)C)cc32)c1,x,x,-16%,x,x,x
CC[C@@]12CCCN3CCc4c(n(c5ccccc45)[C@](O)(C(=O)OC)C1)C32 (stereo not given in full),x,x,x,x,x,-5%
Cc1cc(Nc2ccccc2F)n2nc(Cc3ccc(Cl)cc3)nc2n1,x,x,-8%,x,x,-2%
Cc1ccc(NC(=O)CSc2cc(=O)n(C)c3ccc(Cl)cc23)c(Br)c1,x,x,2%,x,x,0%
COc1cc(SC)ccc1C(=O)Nc1ccccn1,u,0.79µM*,0.48µM*,u,0.79µM*,x
Cc1ccc(/C=N/Nc2cccc(C(=O)O)c2)s1,u,0.089µM*,0.95µM*,u,0.089µM*,0.25µM*
CN(C)S(=O)(=O)c1cccc(NC(=S)NC(=O)c2ccco2)c1,u,u,u,11%,3.5µM*,x
CCCSc1ncc(Cl)c(C(=O)Nc2sc3c(c2C(=O)NCC)CCCC3)n1,x,x,-4%,x,x,1%
CCCc1nn2c(=O)cc(COC(=O)c3ccccc3NC(=O)c3ccc(Cl)cc3)nc2s1,x,x,-8%,x,x,x
O=C(/C=C/c1ccc(Cl)cc1Cl)Nc1ccc(CN2CCOCC2)cc1,u,-8%,7.6µM*,9%,-22%,-77%
COc1ccc(CCN(Cc2nc3ccccc3c(=O)[nH]2)C(=O)c2ccco2)cc1,u,-2%,-3%,-5%,-1%,u
CN(Cc1cc(-c2ccccc2)on1)C(=O)c1cc(COc2c(F)cccc2F)on1,u,24%,24µM*,16%,2.5µM*,x
COc1ccc(Nc2oc(/C=C/c3cc(OC)c(OC)c(OC)c3)nc2C#N)cc1,x,x,-18%,x,x,30%
Cc1ccc2c(c1)cc(C(=O)NCc1ccc(F)cc1)n2C,x,x,-1%,x,x,x
COc1ccc(N=C2S/C(=C\c3cc(C)n(C)c3C)C(=O)N2C)cc1,u,-4%,0%,10%,0%,-14%
O=C(c1ccc(Cl)s1)N1CCc2ccccc21,u,u,3.8µM*,6.5µM*,2.5µM*,22µM*
CN(C)C(=O)c1cc(C(=O)c2ccc(C(F)(F)F)cc2)c[nH]1,u,u,13µM*,u,u,x
CCSc1ncc(/C=N/Nc2ccc(Cl)cc2)n1C,u,1.6µM*,3µM*,u,2.8µM*,20µM*
CC(C)c1ccc(/C=C/C(=O)Nc2nncs2)cc1,u,0.89µM*,0.76µM*,u,0.5µM*,18µM*
Cc1csc(NC(=O)/C=C/c2ccco2)n1,u,13%,6.7µM*,u,2.8µM*,16µM*

# Screening data: PubChem, National Center for Advancing Translational Sciences (NCATS)
